Laboratory results published in PubChem BioAssay (NCI).
Compounds without any hit were thinned out: in the full panel of roughly 79,000, 15% have a hit. Active and inactive are the calls of the source. Cut-off read from the data, not from the text of the source: active = growth inhibition above about 70%; inactive = the rest.

Assays:
[1] = NCI Yeast Anticancer Drug Screen. Data for the wt1 strain (AID 149);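 note: 0% = growth of vehicle-treated wt1 cultures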; conditions: S. cerevisiae wt1 strain (SPY 50644) growth inhibition, stronger effect = higher value
In short: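 Vehicle-normalised growth inhibition; strain wt1; compound exposure.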

[2] = NCI Yeast Anticancer Drug Screen. Data for the rad50EPP+ strain (AID 151);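 note: 0% = growth of vehicle-treated control cultures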; conditions: S. cerevisiae rad50 mutant strain, stronger effect = higher value
In short: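 Strain rad50EPP+; compound exposure; % growth inhibition vs vehicle.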

[3] = NCI Yeast Anticancer Drug Screen. Data for the mgt1 strain (AID 153); conditions: S. cerevisiae mgt1 mutant growth inhibition, stronger effect = higher value
In short: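 Read-out: yeast growth inhibition vs vehicle control. Strain mgt1, drawn from a panel altered in DNA damage repair or cell cycle control.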

[4] = NCI Yeast Anticancer Drug Screen. Data for the rad50 strain (AID 155);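 note: 0% = growth of vehicle-only cultures of the same strain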; conditions: S. cerevisiae rad50 strain growth inhibition, stronger effect = higher value
In short: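 A DNA repair-deficient yeast mutant serves as the test organism; compound-induced growth inhibition is calculated against vehicle-treated cells.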

[5] = NCI Yeast Anticancer Drug Screen. Data for the mec2-1 strain (AID 157); conditions: S. cerevisiae mec2-1 strain, stronger effect = higher value
In short: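 Cells of the genetically defined mec2-1 yeast strain are incubated with test compound. Inhibition of growth is calculated against vehicle-treated controls.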

[6] = NCI Yeast Anticancer Drug Screen. Data for the rad14 strain (AID 159);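 note: 0% = growth of vehicle-treated control cultures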; conditions: S. cerevisiae rad14 strain growth inhibition, stronger effect = higher value
In short: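 Vehicle-treated cultures served as the baseline for growth inhibition of a DNA repair-mutant yeast strain exposed to each compound.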

[7] = NCI Yeast Anticancer Drug Screen. Data for the sgs1 mgt1 strain (AID 161);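 note: 0% = growth of cultures given vehicle only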; conditions: S. cerevisiae sgs1 mgt1 strain, stronger effect = higher value
In short: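 Test agents were incubated with a DNA-repair-mutant yeast strain. Growth was then read and compared against vehicle-treated controls.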

[8] = NCI Yeast Anticancer Drug Screen. Data for the CLN2oe strain (AID 163);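 note: 0% = growth of vehicle-only control cultures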; conditions: S. cerevisiae CLN2oe strain, stronger effect = higher value
In short: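 Strain altered in cell-cycle control, incubated with compound; growth compared to solvent-treated controls.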

[9] = NCI Yeast Anticancer Drug Screen. Data for the cln2 rad14 strain (AID 165);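 note: 0% = growth equal to vehicle treated cultures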; conditions: S. cerevisiae cln2 rad14 strain, stronger effect = higher value
In short: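 The screen exposed genetically defined yeast (cln2 rad14) to test compounds and scored growth inhibition relative to vehicle-treated controls.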

[10] = NCI Yeast Anticancer Drug Screen. Data for the bub3 strain (AID 167); conditions: S. cerevisiae bub3 mutant strain, stronger effect = higher value
In short: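 Inhibition values come from growth of compound-treated mutant yeast normalised to vehicle-treated controls.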

[11] = NCI Yeast Anticancer Drug Screen. Data for the wt2 strain (AID 169);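 note: 0% = growth of vehicle-treated yeast cultures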; conditions: S. cerevisiae wt2 strain growth inhibition, stronger effect = higher value
In short: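 Steps: yeast strain treated with compound; growth recorded; inhibition calculated relative to cultures given vehicle alone.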

[12] = NCI Yeast Anticancer Drug Screen. Data for the mlh1 strain (AID 171);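 note: 0% = growth of vehicle-treated control cultures of the same strain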; conditions: S. cerevisiae mlh1 strain growth inhibition, stronger effect = higher value
In short: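 Yeast screen: mutant strain plus compound, growth scored against vehicle control wells.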

[13] = NCI Yeast Anticancer Drug Screen. Data for the sgs1 strain (AID 173);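 note: 0% = growth of vehicle-only control cultures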; conditions: S. cerevisiae sgs1 mutant, stronger effect = higher value
In short: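 Inhibition of yeast growth served as the measure. The mutant strain was treated with each compound, and growth was normalised to cultures receiving vehicle alone.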

[14] = NCI Yeast Anticancer Drug Screen. Data for the mlh1 rad18 strain (AID 175); conditions: S. cerevisiae mlh1 rad18 strain growth inhibition, stronger effect = higher value
In short: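 Compound-treated yeast growth, normalised to vehicle controls. Strain bears defined DNA repair mutations.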

[15] = NCI Yeast Anticancer Drug Screen. Data for the rad18 strain (AID 177); conditions: S. cerevisiae rad18 mutant growth inhibition, stronger effect = higher value
In short: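 Inhibition values reflect reduced yeast growth compared with vehicle-treated controls, using a strain engineered with a DNA damage repair defect.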

[16] = at 5.0 µM (retest, dose inferred, filed as 0.5)
[17] = at 50.0 µM (retest, dose inferred, filed as 5.0)

Measured: growth inhibition

CCOC(=O)Nc1ccc(C)c(NC(=O)OCC)c1
inactive: [1]; at 1.2 µM 6% | [1]; at 3.7 µM 13% | [1]; at 11.0 µM 12% | [1]; at 33.0 µM 15% | [1]; at 100.0 µM 17% | [2]; at 1.2 µM 4% | [2]; at 3.7 µM 8% | [2]; at 11.0 µM 19% | [2]; at 33.0 µM 34% | [2]; at 100.0 µM 47% | [3]; at 1.2 µM 3% | [3]; at 3.7 µM 9% | [3]; at 11.0 µM 12% | [3]; at 33.0 µM 12% | [3]; at 100.0 µM 16% | [4]; at 1.2 µM 5% | [4]; at 3.7 µM 6% | [4]; [16] 22% | [4]; at 11.0 µM 16% | [4]; at 33.0 µM 19% | [4]; at 50.0 µM -1.75% | [4]; at 100.0 µM 26% | [5]; at 1.2 µM 4% | [5]; at 3.7 µM 8% | [5]; [16] -2% | [5]; at 11.0 µM 11% | [5]; at 33.0 µM 19% | [5]; [17] 14% | [5]; at 50.0 µM 6% | [5]; at 100.0 µM 20% | [6]; at 1.2 µM 3% | [6]; at 3.7 µM 7% | [6]; at 11.0 µM 10% | [6]; at 33.0 µM 15% | [6]; at 100.0 µM 21% | [7]; [16] 11% | [7]; [17] 57% | [7]; at 50.0 µM 4.65% | [8]; at 1.2 µM 9% | [8]; at 3.7 µM 13% | [8]; at 11.0 µM 23% | [8]; at 33.0 µM 23% | [8]; at 100.0 µM 23% | [9]; [16] 11% | [9]; [17] 23% | [9]; at 50.0 µM -38.4% | [10]; at 1.2 µM 2% | [10]; at 3.7 µM 8% | [10]; [16] 35% | [10]; at 11.0 µM 7% | [10]; at 33.0 µM 13% | [10]; at 50.0 µM 14.3% | [10]; at 100.0 µM 13% | [11]; at 1.2 µM 4% | [11]; at 3.7 µM 8% | [11]; at 11.0 µM 10% | [11]; at 33.0 µM 14% | [11]; at 100.0 µM 13% | [12]; at 1.2 µM 3% | [12]; at 3.7 µM 8% | [12]; at 11.0 µM 14% | [12]; at 33.0 µM 19% | [12]; at 100.0 µM 23% | [13]; at 1.2 µM 3% | [13]; at 3.7 µM 6% | [13]; at 11.0 µM 12% | [13]; at 33.0 µM 20% | [13]; at 100.0 µM 30% | [14]; [16] 34% | [14]; at 50.0 µM 8.35% | [15]; at 1.2 µM 8% | [15]; at 3.7 µM 14% | [15]; at 11.0 µM 30% | [15]; at 33.0 µM 61%
active: [4]; [17] 80% | [10]; [17] 76% | [14]; [17] 78% | [15]; at 100.0 µM 82%

O=C1C(/C=C/c2ccc(Cl)cc2)=NNC2N1N=C1NC(=O)C3(NN12)c1ccccc1-c1ccccc13 (centres undefined)
inactive: [1]; at 1.2 µM 1% | [1]; at 3.7 µM 2% | [1]; at 11.0 µM 1% | [1]; at 33.0 µM 2% | [1]; at 100.0 µM 6% | [2]; at 1.2 µM -1% | [2]; at 3.7 µM -3% | [2]; at 11.0 µM 1% | [2]; at 33.0 µM 0% | [2]; at 100.0 µM 10% | [3]; at 1.2 µM -2% | [3]; at 3.7 µM -2% | [3]; at 11.0 µM -2% | [3]; at 33.0 µM -13% | [3]; at 100.0 µM 4% | [4]; at 1.2 µM -7% | [4]; at 3.7 µM -15% | [4]; [16] -10% | [4]; at 11.0 µM -21% | [4]; at 33.0 µM -1% | [4]; [17] 22% | [4]; at 100.0 µM 12% | [5]; at 1.2 µM 0% | [5]; at 3.7 µM 1% | [5]; [16] -10% | [5]; at 11.0 µM 0% | [5]; at 33.0 µM 5% | [5]; [17] 25% | [5]; at 100.0 µM 9% | [7]; [16] -4% | [7]; [17] 22% | [8]; at 1.2 µM -3% | [8]; at 3.7 µM -3% | [8]; at 11.0 µM 1% | [8]; at 33.0 µM 9% | [8]; at 100.0 µM 14% | [9]; [16] 18% | [9]; [17] 32% | [9]; at 50.0 µM 62.9% | [10]; at 1.2 µM -2% | [10]; at 3.7 µM 1% | [10]; [16] -19% | [10]; at 11.0 µM 0% | [10]; at 33.0 µM -2% | [10]; [17] -12% | [10]; at 100.0 µM 1% | [11]; at 1.2 µM -2% | [11]; at 3.7 µM -2% | [11]; at 11.0 µM -2% | [11]; at 33.0 µM 1% | [11]; at 100.0 µM 4% | [12]; at 1.2 µM 0% | [12]; at 3.7 µM 0% | [12]; at 11.0 µM 1% | [12]; at 33.0 µM 2% | [12]; at 100.0 µM 4% | [13]; at 1.2 µM -1% | [13]; at 3.7 µM 0% | [13]; at 11.0 µM -1% | [13]; at 33.0 µM 1% | [13]; at 100.0 µM 3% | [14]; [16] -34% | [14]; [17] 62% | [15]; at 1.2 µM -3% | [15]; at 3.7 µM -1% | [15]; at 11.0 µM -1% | [15]; at 33.0 µM 0% | [15]; at 100.0 µM 17%
active: [4]; at 50.0 µM 83.3% | [5]; at 50.0 µM 76.2% | [7]; at 50.0 µM 73.5% | [10]; at 50.0 µM 87.2% | [14]; at 50.0 µM 87.7%

CCCCN(CCCC)c1ccc(N=Nc2ccc(S(=O)(=O)O)cc2)cc1
inactive: [1]; at 1.2 µM -9% | [1]; at 3.7 µM 2% | [1]; at 11.0 µM 33% | [2]; at 1.2 µM 10% | [2]; at 3.7 µM 8% | [2]; at 11.0 µM 48% | [3]; at 1.2 µM 19% | [3]; at 3.7 µM 39% | [4]; at 1.2 µM 16% | [4]; at 3.7 µM 14% | [4]; [16] 63% | [4]; at 11.0 µM 38% | [5]; at 1.2 µM 32% | [5]; at 3.7 µM 43% | [5]; [16] 52% | [6]; at 1.2 µM -5% | [6]; at 3.7 µM 8% | [6]; at 11.0 µM 38% | [7]; [16] -48% | [8]; at 1.2 µM 12% | [8]; at 3.7 µM -15% | [8]; at 11.0 µM -8% | [9]; [16] 20% | [10]; at 1.2 µM 34% | [10]; at 3.7 µM 55% | [10]; [16] -2% | [11]; at 1.2 µM -7% | [11]; at 3.7 µM 39% | [12]; at 1.2 µM 1% | [12]; at 3.7 µM 18% | [13]; at 1.2 µM 30% | [13]; at 3.7 µM 53% | [14]; [16] 51% | [15]; at 1.2 µM -18% | [15]; at 3.7 µM 0% | [15]; at 11.0 µM 8%
active: [1]; at 33.0 µM 97% | [1]; at 100.0 µM 97% | [2]; at 33.0 µM 84% | [2]; at 100.0 µM 87% | [3]; at 11.0 µM 92% | [3]; at 33.0 µM 97% | [3]; at 100.0 µM 97% | [4]; at 33.0 µM 92% | [4]; [17] 99% | [4]; at 50.0 µM 87.7% | [4]; at 100.0 µM 93% | [5]; at 11.0 µM 77% | [5]; at 33.0 µM 97% | [5]; [17] 98% | [5]; at 50.0 µM 90.7% | [5]; at 100.0 µM 97% | [6]; at 33.0 µM 97% | [6]; at 100.0 µM 97% | [7]; [17] 98% | [7]; at 50.0 µM 91.7% | [8]; at 33.0 µM 97% | [8]; at 100.0 µM 96% | [9]; [17] 98% | [9]; at 50.0 µM 88.7% | [10]; at 11.0 µM 71% | [10]; at 33.0 µM 94% | [10]; [17] 96% | [10]; at 50.0 µM 89.8% | [10]; at 100.0 µM 95% | [11]; at 11.0 µM 89% | [11]; at 33.0 µM 97% | [11]; at 100.0 µM 97% | [12]; at 11.0 µM 82% | [12]; at 33.0 µM 94% | [12]; at 100.0 µM 94% | [13]; at 11.0 µM 90% | [13]; at 33.0 µM 94% | [13]; at 100.0 µM 94% | [14]; [17] 99% | [14]; at 50.0 µM 88.2% | [15]; at 33.0 µM 90% | [15]; at 100.0 µM 92%
